Compound activity (PubChem)
Most compounds without a hit are left out; they make up all but 8.3% or so of the library.
SW480 rerep: DNA re-replication induction in SW480 cells. SW480 DNA re-replication, Hoechst DNA content imaging, 48 h. Potency, µM (series often up to 46.1 µM), inactives show top-dose re-replication activation, actives largely listed as activators. AID 624297. actives 1.8% (n = 340,000); also: potency is read from the fitted curve at half-maximal effect; % of control where 0% means no effect; nearly all actives have a fitted effect of over 55% in size
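DNA re-replication was detected as more nuclei of elevated Hoechst intensity after 48 hr exposure to compound (23 nL pinned per well of 250 cells).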
Gal4-VP16 FLuc: counter-screen for ROR gamma inhibitors: Gal4-VP16 reporter; Drosophila S2 Gal4-VP16 UAS-luciferase, luminescence, 20 h; Potency, µM (top dose mostly 53.6 µM), inactives show at the highest dose activity, negative = inhibition, usual class: inhibitors; AID 2546; actives 3.5% (n = 310,000);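 also: Gal4-VP16 expression switched on by copper sulfate through the metallothionein promoter; potency is read from the fitted curve at half-maximal effect; % is scaled to controls: 0 for no effect and ±100 for the full control effect; nearly all actives have a fitted effect of over 50% in size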
Chronic BCR inh: chronic active BCR signaling inhibition; ABC-DLBCL IkBa-CBG/CBR reporter, luminescence ratio, 4 h; Potency, µM (top dose mostly 46.1 µM), inactives show at the top dose activity change, negative = inhibition, most hits filed as inhibitors; actives 0.05% (n = 340,000); AID 493014; active = well fitted inhibition curve with a large enough effect in the signal ratio, with a control signal flat, not every such curve was filed as active; inconclusive = small, poorly fitted or top-dose-only effect, or effect the other way, or a change in a side signal; the % refers to the signal ratio;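 also: potency is read from the fitted curve at half-maximal effect; plate controls were basal doxycycline-induced cells for no effect and cells given 10 µM MG132 for full effect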
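Compounds up to 46 uM were incubated four hours with TMD8 cells whose green CBG68 luciferase is fused to IkappaBalpha; red CBR luminescence normalised the signal, and concentration-effect curves were fitted to fusion, red and ratio data.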
Giardia killer: kills Giardia lamblia | Giardia lamblia trophozoite viability | activity change, % at 7.66 µM, hits read low | actives 0.15% (n = 340,000); in the data active = activity change below about -80%; inconclusive = between about -30% and that limit;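 also: parasites exposed to compound for two days anaerobically before the ATP read; % is scaled to controls: 0 for no effect and ±100 for the full control effect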
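ATP-content bioluminescence gauges trophozoite survival. Cells (100/well) receive compound and incubate anaerobically for 48 hrs at 37 deg C; detection reagent follows for 15-30 min at room temperature.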
MCF10A rereplic: DNA re-replication induction in MCF 10a cells; MCF 10A DNA re-replication, Hoechst nuclear intensity, 48 h; Potency, µM (series often up to 46.1 µM), inactives show at the top dose activity, positive = re-replication, usual class: activators; actives 2.9% (n = 350,000); AID 624296; also: potency is read from the fitted curve at half-maximal effect; % of control where 0% means no effect; nearly all actives have a fitted effect of over 50% in size
RORg inh: ROR gamma (mouse) transcription inhibition. P51450. Drosophila S2 Gal4-RORgamma UAS-luciferase reporter, 20 h. Potency, µM (top dose mostly 53.6 µM), inactives show at the highest dose activity change, negative = inhibition, most hits filed as inhibitors. actives 5.4% (n = 310,000); also: potency is read from the fitted curve at half-maximal effect; % is scaled to controls: 0 for no effect and ±100 for the full control effect; nearly all actives have a fitted effect of over 60% in size
Target sequence (P51450 whole entry, looked up, the tested form may be a part): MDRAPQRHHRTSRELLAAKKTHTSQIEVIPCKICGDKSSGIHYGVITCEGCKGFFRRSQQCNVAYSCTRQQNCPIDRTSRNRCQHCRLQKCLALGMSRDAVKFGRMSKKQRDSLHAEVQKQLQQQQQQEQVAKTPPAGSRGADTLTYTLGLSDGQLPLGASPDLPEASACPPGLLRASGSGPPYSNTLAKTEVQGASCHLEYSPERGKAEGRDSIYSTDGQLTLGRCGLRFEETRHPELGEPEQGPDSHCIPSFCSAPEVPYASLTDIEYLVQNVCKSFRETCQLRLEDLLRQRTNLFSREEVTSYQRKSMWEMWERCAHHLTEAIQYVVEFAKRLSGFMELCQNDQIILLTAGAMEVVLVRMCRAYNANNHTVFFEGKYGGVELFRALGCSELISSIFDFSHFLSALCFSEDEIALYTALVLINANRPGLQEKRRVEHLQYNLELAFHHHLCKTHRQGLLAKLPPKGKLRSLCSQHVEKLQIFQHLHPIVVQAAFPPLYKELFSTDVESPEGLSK
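Drosophila S2 cells stably expressing Gal4-DBD/mouse RORγ fusion under metallothionein promoter plus UAS-luciferase; compound 1 h, then 700 uM CuSO4 induction for 20 h at ambient temperature; inhibition read as reduced luminescence.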
Starred values were filed as active, the others as inactive; u = inconclusive; x = not tested or not shown; [ ] = another dose, or the depositor's remark. Unless noted, calls follow the shape of the dose curve; as a rule, active = well fitted curve in the direction sought with a large enough effect; inconclusive = small, poorly fitted or top-dose-only effect, or another doubt; inactive = no such curve, though single readings can be large; an effect the other way counts as inactive or inconclusive.

SMILES | SW480 rerep | Gal4-VP16 FLuc | Chronic BCR inh | Giardia killer | MCF10A rereplic | RORg inh
CNc1oc(-c2ccccc2Cl)nc1P(=O)(c1ccccc1)c1ccccc1 | -2.8% | u | -1.8% | -3.2 | 18.5% | 7.2%
O=C(NNC1=NS(=O)(=O)c2ccccc21)c1ccc([N+](=O)[O-])cc1 | 4.7% | u | u | u | 5.8% | 12.6µM*
Cc1cnc(C(=O)OC(C)C(=O)c2c(C)[nH]c3ccccc23)cn1 (stereo not drawn) | -0.9% | x | -18.2% | -17.0 | 7.4% | x
CCC(C)NC(=O)COC(=O)c1oc2ccccc2c1CSc1ccc(Cl)cc1 (stereo not drawn) | 0.92µM* | -3.5% | 5.9% | 30.1 | -0.8% | 32.1%
CCOC(=O)Cc1csc(NC(=S)NC(=O)c2ccccc2Br)n1 | 2.9% | 3.98µM* | u | 1.9 | 4.7% | 5.62µM*
O=C1Nc2ccccc2N(O)N1c1cc(-c2ccccc2)[nH]n1 | -7.7% | -4.4% | u | 3.7 | -0.3% | -2.8%
Oc1ccc(N=Nc2ccc(Br)cc2)c(O)c1 | -6.4% | u | u | -17.4 | -11.4% | u
COc1cc(/C=C2\SC(=O)N(CC(=O)Nc3cccc(C)c3)C2=O)ccc1OC(C)C(=O)O (stereo not drawn) | -4.8% | x | x | -7.2 | 2.0% | x
S=C1NC[C@H](CC2CCCCC2)N1CC1CCCCC1 | -5.2% | 5.01µM* | 21.1% | 17.1 | u | 0.891µM*
COc1ccc(C(=O)Nc2ccc(C(=O)N3CCOCC3)cc2)cc1OC | 1.0% | 1.8% | 7.1% | 8.6 | 1.2% | 8.6%
COCCCNC(=S)N/N=C/c1ccc(OC)cc1 | 9.8% | u | u | 2.2 | -13.6% | 5.62µM*
S=c1[nH]nc(C2CCCCC2)n1/N=C/c1cccc(Br)c1 | 2.0% | -12.7% | 0.0% | 3.0 | -14.0% | 2µM*
Cc1ccc(OCC(=O)N/N=C/c2cn(C)c3ccccc23)cc1 | -20.8% | -3.8% | -13.1% | 3.2 | u | -38.8%
O=C(CNC(=S)NC(=O)c1ccc(F)cc1)c1ccccc1 | -4.4% | -17.3% | 3.3% | -27.5 | 25.9% | 11.2µM*
COc1cc(/C=C/c2nc3ccccc3s2)cc(OC)c1O | 3.1% | -9.1% | u | -4.6 | u | -1.7%
Cc1csc(NC(=O)c2ccc(Br)s2)n1 | u | u | u | -26.2 | 6.2% | 10µM*
Cc1ccc(C(=O)NC(=S)Nc2ccccc2C(F)(F)F)c(C)c1 | -36.0% | -10.7% | u | -0.3 | 1.3% | 2.7%
CC(=O)Nc1ccc(OC(=O)Cc2ccc(Cl)cc2)cc1 | u | -6.3% | 0.5% | 7.9 | -9.7% | 7.9%
CCCCSc1nc(C)cc(SCC(=O)N/N=C/c2cccc(OC)c2O)n1 | 14.1% | 1µM* | u | 9.2 | 3.7% | 0.282µM*
Cc1ccccc1NC(=S)N1CCCCCC1 | -0.4% | -26.9% | 0.4% | 4.3 | 0.0% | 11.2µM*
CC1=CC(C)(C)n2c(O)c(N=NC(N)=S)c3c(C)ccc1c32 | 2.6% | 2.51µM* | u | 19.6 | -1.0% | 4.47µM*
COc1ccc(/C=N/Nc2nc(N3CCCCC3)nc(N3CCCCC3)n2)cc1[N+](=O)[O-] | 4.6% | -8.3% | 2.1% | -2.5 | u | 15.8µM*
Cc1ccc(OCCN(C)C(=O)C2CCC(=O)N(Cc3ccccc3F)C2)cc1 (stereo not drawn) | -3.9% | -1.5% | 3.7% | 1.9 | 1.5% | 2.9%
CC1=Nn2c(nnc2-c2cc(-c3ccccc3)n[nH]2)SC1 | 4.8% | -1.2% | 14.9% | 4.3 | -2.5% | 34.6%
COCC(C)NC(=O)COc1ccc(Cl)cc1Cl (stereo not drawn) | -4.8% | -9.6% | u | 6.5 | -3.9% | -32.2%
SMILES | SW480 rerep | Gal4-VP16 FLuc | Chronic BCR inh | Giardia killer | MCF10A rereplic | RORg inh
O=C(CCl)Nc1cc(SCC(O)CO)cc([N+](=O)[O-])c1 (stereo not drawn) | 5.8µM* | 5.01µM* | u | 10.0 | u | u
Cc1nc(N)nc(N(C)c2ccccc2)c1Br | u | x | x | -3.4 | u | x
O=C(COC(=O)Cc1cccc(C(F)(F)F)c1)Nc1ccc2[nH]c(=O)[nH]c2c1 | -9.1% | x | 5.0% | -1.0 | -3.1% | x
Cc1ccccc1CS(=O)(=O)c1cnc2ccccc2n1 | u | 17.1% | -12.9% | -2.6 | 18.4µM* | -34.6%
CCOc1ccc2c(c1)C(C)=CC(C)(C)N2C(=O)Nc1ccccc1F | 4.0% | -16.9% | -5.4% | 5.9 | u | 2.0%
O=C(CCS(=O)(=O)c1ccccc1)N(CCCN1CCOCC1)c1nc2c(F)cccc2s1 | 23.1µM* | x | u | 1.5 | 13µM* | x
CCN(CC)S(=O)(=O)c1cccc(-c2n[nH]c(=S)n2C)c1 | 3.1% | -3.9%[10 µM] | -11.0% | -16.6 | 12.8% | u
C/C(N)=C(/C#N)C(=O)CSc1nnnn1-c1ccc(C)cc1C | -0.3% | 12.6µM* | -2.5% | 1.8 | -5.8% | -25.1%
S=C(NCC1CCCO1)Nc1ccc(Cl)cc1Cl (stereo not drawn) | -3.7% | u | -0.9% | -2.3 | 0.4% | 15.8µM*
COc1cccc(/C=C2\SC(=S)N(CCC(=O)NNC(=O)c3ccccc3OC)C2=O)c1 | -6.8% | -16.1% | u | 1.3 | 0.3% | u
COC(=O)c1ccccc1NC(=O)N1CCc2ccc(NC(=O)c3ccccn3)cc2C1 | 18.4µM* | 2.8% | 10.0% | -7.9 | -14.1% | -6.8%
Nc1c(C(=O)N/N=C/c2cccnc2)oc2nc(-c3ccccc3)cc(-c3ccco3)c12 | u | 7.4% | u | -10.9 | 18.4µM* | -28.4%
CCc1c(C)sc2nc3c(C(=O)N4CCOCC4)cc(C(=O)c4ccccc4O)cn3c(=O)c12 | 0.8% | 2.5% | -5.8% | -8.1 | -0.8% | 17.5%
CCn1c2ccccc2c2cc(NC(=O)COc3ccccc3OC)ccc21 | 14.6µM* | -25.7% | -8.7% | -6.3 | 5.8µM* | u
Cc1nn(Cc2ccc(C(=O)NN)cc2)c(C)c1Cl | -1.6% | -8.4% | -10.7% | -4.1 | 1.1% | u
C=CCNC(=O)/C(C#N)=C/c1c(N(Cc2ccccc2)Cc2ccccc2)nc2ccccn2c1=O | 20.1% | -16.5% | u | -15.0 | 5.4% | 38.3%
COCC(=O)N1C[C@H]2CON(C)[C@H]2C[C@H]1c1cccc(-c2ccc(C#N)cc2)c1 | 6.2% | x | x | 12.1 | -30.7% | x
CCc1nnc(N/N=C/c2ccc(O)c(OC)c2)n1N | u | 12.6µM* | u | 4.6 | u | 15.8µM*
Nc1nc(=S)ss1 | u | x | x | -5.6 | 20.6µM* | x
COc1ccccc1N(Cc1ccccc1)S(=O)(=O)c1cccc(C(=O)Nc2ncccc2C)c1 | 3.4% | x | 10.5% | -19.1 | 14.5% | x
